Screening data as filed in PubChem BioAssay.
Hits are enriched below; roughly 2.1% of the tested compounds scored in any of these assays.
TDP43 rescue – TDP-43 toxicity inhibition in yeast | 410,000 tested, 1.8% active | AID 652104 | TDP-43 expressing yeast growth rescue, BacTiter-Glo, 24 h | Potency, µM (doses to about 46.1 µM), most hits filed as activators; note: nearly all actives have a fitted effect of over 50% in size
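Luminescence from BacTiter-Glo reports growth of TDP-43-expressing yeast after 24 hr at 30 deg C with compound. Cells were raffinose-pregrown to mid-log, then seeded in galactose medium at OD600=0.02.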
Abeta yeast res – restores growth of yeast expressing A-beta42 peptide; yeast expressing A-beta42, growth rescue, OD600, 48 h; response scale: 0% DMSO, 100% iron-clioquinol control; Potency, µM (titrated, usually from 46.1 µM), actives largely listed as activators; 410,000 tested, 0.063% active; AID 1347071; note: nearly all actives have a fitted effect of over 55% in size
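Yeast A-beta toxicity model in growth medium with pinned compounds, 48 h at 30 C; growth read as absorbance at 600 nm. Normalized to FeCl3/clioquinol equimolar mix (positive) and DMSO (negative).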
aSyn yeast inh – alpha-synuclein toxicity inhibition in yeast | Yeast expressing alpha-synuclein, growth rescue, BacTiter-Glo, 24 h | Potency, µM (highest dose often 46.1 µM), hits mostly activators | 370,000 tested, 0.14% active; note: nearly all actives have a fitted effect of over 65% in size
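Screening used galactose-induced yeast with toxic alpha-synuclein levels, exposed to compound for 24 hr at 30 deg C. Cell growth, read with BacTiter-Glo luminescence, gave the measured signal.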
FUS suppressor – FUS proteinopathy suppression in yeast; S. cerevisiae FUS-expressing, growth rescue, OD600, 24 h; Potency, µM (doses to about 76.6 µM), most hits filed as activators; 390,000 tested, 0.24% active; AID 1347120; note: nearly all actives have a fitted effect of over 55% in size
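Cultures pregrown in 2.5% raffinose medium are shifted to minimal medium containing 2% galactose to express toxic FUS. Compounds are tested at several concentrations. After 24hr at 30C, growth is quantified at 600 nm absorbance.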
Of the large screens only hits and unclear results are named; the others gave an inactive call. Calls come from the whole dose curve; as a rule, active = well fitted curve in the direction sought with a large enough effect; inconclusive = small, poorly fitted or top-dose-only effect, or another doubt; inactive = no such curve, though single readings can be large; an effect the other way counts as inactive or inconclusive.

Cc1cc(Cl)ccc1OCCCC(=O)N1CCN(S(=O)(=O)c2ccccc2)CC1	TDP43 rescue 14.1µM
Cc1ccc(C(=O)C(OC(=O)CCC(=O)Nc2cccc(C)c2)c2ccccc2)cc1 (stereo unspecified)	none
CC(C)(C)c1ccc(C(=O)N2CCC2(C)C(=O)Nc2cccc3ccccc23)cc1 (stereo unspecified)	FUS suppressor inconclusive
CN(C)CCNc1nc(-c2ccccc2F)c2sccc2n1	none
O=C1NC(c2ccccc2)=C(c2ccc3ccccc3n2)C(c2ccccc2)N1 (stereo unspecified)	none
Cc1c(N/N=C(\C#N)C(=O)c2ccccc2)c(=O)n(-c2ccccc2)n1C	Abeta yeast res inconclusive
O=C1CC(c2ccccc2)=Nc2ccccc2N1Cc1ccccc1	TDP43 rescue 13µM
Cc1ccc(C)c(S(=O)(=O)N2CCCC2CNC(=O)c2ccc([N+](=O)[O-])cc2)c1 (stereo unspecified)	TDP43 rescue inconclusive
OC(COc1ccccc1)CN1CCCC1 (stereo unspecified)	none
Cc1ccc(N2C(=O)[C@@H]3CSC(c4ccc(Cl)cc4)N3C2=O)cc1 (stereo partly specified)	TDP43 rescue 25µM (no result: aSyn yeast inh)
CC(C)(C)OC(=O)N1CCC(N[C@@H](Cc2c[nH]c3ccccc23)C(=O)NCC(c2ccccc2)c2ccccc2)(C(=O)NC2CCCCC2)CC1	FUS suppressor 10µM (no result: TDP43 rescue, Abeta yeast res, aSyn yeast inh)
O=S1(=O)C=C(Sc2nc3ccccc3s2)c2ccccc21	TDP43 rescue 2.2µM
CCOc1ccc(CNC(=O)Cn2ccc3cc(S(=O)(=O)N4CCCCC4)ccc32)cc1	FUS suppressor 16µM (no result: aSyn yeast inh)
O=C(Nc1nc(-c2ccccn2)cs1)c1ncc(Cl)c(Cl)c1Cl	TDP43 rescue 3.5µM, aSyn yeast inh 7.9µM
Cc1ccc(NC(=O)C[n+]2ccccc2)cc1C	none
Cc1nn(C)c2c1c(-c1ccccc1)cc(=O)n2C(C)C(=O)NCCc1ccc(Cl)cc1 (stereo unspecified)	TDP43 rescue 22µM, FUS suppressor inconclusive (no result: aSyn yeast inh)
O=C(NC(=S)NCc1ccncc1)c1ccccc1	none
O=C1NCCc2c1[nH]c1c(Cl)ccc(Cl)c21	TDP43 rescue 10µM
CCCn1nnc(NC(=O)c2cc(Br)ccc2OC)n1	none
O=CNc1cc(-c2ccccc2Oc2ccccc2)cn2c(-c3ccc(F)cc3)cnc12	TDP43 rescue 16µM, FUS suppressor inconclusive
c1nc(N2CCC3(CC2)OCCO3)c2c3c(sc2n1)CCCC3	TDP43 rescue 22µM
O=C(COC(=O)c1ccccc1Br)NCCc1ccc(F)cc1	TDP43 rescue 20µM (no result: FUS suppressor)
CSc1ccccc1NC(=O)CCn1c(=O)sc2ccccc21	TDP43 rescue 15.8µM
C[C@@H]1CCCCO[C@H](CN(C)C(=O)Nc2ccc(F)cc2)[C@@H](C)CN([C@H](C)CO)C(=O)c2cc(NC(=O)c3ccccc3)ccc2O1	FUS suppressor inconclusive
CCOC(=O)/C=C1/SCC(=O)N1CCOc1cccc(Br)c1	TDP43 rescue inconclusive
CN=C(Nc1cc(Cl)ccc1Cl)SC1CC(=O)N(c2ccc(C(=O)OC)cc2)C1=O (stereo unspecified)	TDP43 rescue 25.1µM, Abeta yeast res inconclusive, aSyn yeast inh inconclusive, FUS suppressor inconclusive
Cc1ccc(C(=O)O/N=C2\CCCc3ccccc32)cc1	none (no result: aSyn yeast inh)
COC(=O)c1ccc(CN2C(=O)c3ccccc3C2=O)cc1	TDP43 rescue inconclusive, aSyn yeast inh inconclusive
O=C(c1cc(-c2ccccc2Cl)nc2ccccc12)N1CCC1	TDP43 rescue inconclusive
O=S(=O)(Nc1cccc2ccccc12)c1cccs1	none
CCc1ccc(OCC(=O)Nc2ccc3c(c2)COC3=O)cc1	TDP43 rescue 13µM
COc1cc(/C=C(/C#N)C(=O)c2c(C)[nH]c3ccccc23)ccc1OCC#N	none
O=C1c2c(O)ccc(O)c2C(=O)c2c(NCCNCCO)ccc(NCCNCCO)c21	FUS suppressor 28.2µM
CC(Oc1ccccc1)c1ccnn1S(=O)(=O)c1ccccc1 (stereo unspecified)	none
CCCS(=O)(=O)c1ncc(Cl)c(C(=O)N2CCN(c3ccc(OC)cc3)CC2)n1	TDP43 rescue 14.1µM (no result: aSyn yeast inh)
O=S(=O)(NCCc1csc(-c2ccc(F)cc2)n1)c1ccc(F)cc1F	TDP43 rescue 2.82µM, Abeta yeast res inconclusive (no result: aSyn yeast inh)
Cc1ccc(OCc2nn3c(-c4ccco4)nnc3s2)cc1	none
CCOC(=O)C1=CCN(S(=O)(=O)c2ccc(F)cc2)C1c1ccc(F)cc1 (stereo unspecified)	none
O=C(c1ccc2c(c1)N(Cc1ccc(Cl)cc1)C(=O)c1ccccc1S2(=O)=O)N1CCCC1	FUS suppressor 32µM (no result: aSyn yeast inh)
Cn1nnnc1SCc1ccc(C(=O)Nc2ccc(Br)cc2)cc1	none
COc1ccccc1OC(C)C(=O)N1CCC(c2nc3ccccc3s2)CC1 (stereo unspecified)	TDP43 rescue 14µM (no result: aSyn yeast inh)
COc1ccc(-c2nc(C)c(CCNS(=O)(=O)c3cc(Cl)ccc3Cl)s2)cc1	TDP43 rescue 25µM, aSyn yeast inh inconclusive, FUS suppressor inconclusive
CCOc1ccc(OCCC(=O)OCC(=O)N2CCN(S(=O)(=O)c3ccc(Cl)cc3)CC2)cc1	TDP43 rescue 12.6µM
O=C(CCCOc1ccccc1)n1nnc2ccccc21	none
Oc1ccc(Cl)cc1-c1cc(-c2cccc(Br)c2)n[nH]1	TDP43 rescue inconclusive
CC[C@]12c3[nH]c4cc(CCC(=O)N(C)C)ccc4c3CCN1C(=O)[C@@H](CC(=O)NC(C)(C)C)C[C@@H]2C(=O)N1CCN(C(=O)C2CC2)CC1	none
CCC(=O)NC(=S)Nc1ccc2oc(-c3ccc(OC)cc3)nc2c1	none
CCCN(CC(=O)Nc1cccc(Br)c1)CC(=O)Nc1ccc(F)c(F)c1F	TDP43 rescue 14.1µM, aSyn yeast inh inconclusive
COc1cccc(CNc2nc3cc(-c4ccc(OC)cc4C)sc3c(=O)n2C)c1	TDP43 rescue 20µM
O=C(NC(=S)Nc1ccccc1O)c1cncc(Br)c1	Abeta yeast res inconclusive, aSyn yeast inh 17.8µM
COc1ccc(-c2nc3scc(CCNS(=O)(=O)c4c(C)cc(C)cc4C)n3n2)cc1OC	TDP43 rescue 22µM (no result: aSyn yeast inh)
CCOC(=O)c1c(-c2ccc(-c3ccccc3)cc2)csc1NC(=O)CCN1CCOCC1	TDP43 rescue 14µM, FUS suppressor inconclusive
COc1cccc(NC(=O)CN2CCSc3ccccc32)c1	TDP43 rescue 22µM
CCn1nccc1C(=O)Nc1cc(Cl)cc(Cl)c1	TDP43 rescue 20µM
O=C(c1cc([N+](=O)[O-])ccc1Cl)N1CCN(c2ccccc2)CC1	TDP43 rescue 7.94µM
COc1ccc(N/C(=N/c2nc(C)cc(C)n2)NC(=O)Nc2ccc(Cl)c(Cl)c2)c(OC)c1	none
CCOc1ccccc1N1CCN(C(=O)c2cc3c(C)cc(C)cc3[nH]2)CC1	FUS suppressor inconclusive
COc1ccc(F)cc1S(=O)(=O)NCCc1csc(-c2ccc(Cl)cc2)n1	TDP43 rescue inconclusive, FUS suppressor inconclusive (no result: aSyn yeast inh)
O=C(COc1c(Br)cc(Br)c2cccnc12)Nc1ccccc1F	none
C=CCC[C@@H](Cc1ccc(F)cc1)C(=O)OC[C@@H]1CCCN1C(=O)[C@@H](CC=C)CC(=O)N(CCO)Cc1ccccc1	FUS suppressor 20µM
C#CCO[C@@H]1C[C@H](n2ccc(NC(=O)c3ccccc3)nc2=O)O[C@@H]1CO	none
COc1ccccc1NC(=O)CN1C(=O)COc2ccc(C)cc21	TDP43 rescue inconclusive
